Bioassay records deposited in PubChem BioAssay by University of Kansas High Throughput Screening Laboratory.
Pf apPOL inh = Pf-apPOL inhibitors, biochemical, fluorescence | Recombinant Pf-apPOL, molecular beacon fluorescence, 1.5 h | inhibition, % at 10 µM | AID 1794808, 2022 | hit rate 0.25% among 210,000
mHTT CaM bind = mutant huntingtin-calmodulin interaction inhibitors – biochemical, AlphaScreen, primary screen. P42858. AlphaScreen His-mHTT/GST-CaM binding, luminescence. inhibition, % at 15 µM. hit rate 3.6% among 190,000. AID 1671202, 2021;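 note: 0% = both proteins with DMSO and 100% = one protein alone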
The depositor's hits bear a star; / = no result shown; ! = not confirmed by another sample. The full list was thinned out, with hits kept by preference. Cut-off read from the data, not from the text of the source: active = inhibition above about 50%; inactive = the rest.

SMILES	Pf apPOL inh	mHTT CaM bind
FC(F)Oc1ccc(C2=CC(c3ccc(Br)cc3)n3nnnc3N2)cc1 (stereo not given)	2.4	9.0
Cc1ccnc(N2CCC(C(=O)NC(C)c3ccccc3)CC2)n1 (stereo not given)	-6.3	-15.7
COc1ccccc1C(NC(=O)Cc1ccccc1)c1ccc2cccnc2c1O (stereo not given)	-4.4	35.0
CCNC(=O)C1Cc2ccccc2N2CCN(c3ccccc3OC)CC12 (stereo not given)	0.6	9.1
Cc1ccc(-c2csc(=Nc3ccc(F)cc3)n2CCO)cc1	-0.3	63.0*
O=C(Nc1nnc(C2CC(=O)N(c3ccc(F)cc3)C2)o1)c1ccccc1F (stereo not given)	0.8	60.7*
CC(=O)Nc1cc(C(=O)N2CCN(c3cccc(C)c3C)CC2)c2ccc(C)nc2c1	-33.6	95.2*
COc1ccc(-c2noc(C3CCCN3C(=O)c3ccncc3)n2)cc1 (stereo not given)	1.0	2.9
CS(=O)(=O)N1CCc2cc(S(=O)(=O)NC(c3ccccc3)c3ccccc3)ccc21	/	-10.9
CCCCc1ccc(C2C(C#N)=C(N)SC(N)=C2C#N)s1	-1.1	55.2*
Cc1cccc2c1N(CC(=O)NCc1ccc(N(C)C)cc1)C(=O)C1CCCN1C2=O (stereo not given)	-6.1	16.0
CCN1CCN(C2CCN(C(=O)c3ccc(C)c(C)c3)CC2)C1=O	-2.0	-4.6
N#CCSc1nc(-c2ccccc2)c(-c2ccccc2)o1	92.3*!	-26.0
CN(C)c1ccc(CN2CCc3c([nH]c4ccccc34)C2)cc1	-39.7	59.7*
COc1ccccc1C(CCN(Cc1ccccc1)C(C)=O)c1ccc2c(c1)OCO2 (stereo not given)	-4.0	99.0*
COc1cccc(CN2CCc3c([nH]c4ccccc34)C2)c1OC	5.2	18.5
CCOc1cc(/C=C2\C(=O)NC(=O)N(c3ccc(Cl)cc3)C2=O)ccc1O	-1.9	8.0
COc1cc(CN2CCSCC2)cc(I)c1O	-2.3	5.7
COc1ccccc1Nc1nc(-c2sc(N)nc2C)cs1	-0.6	74.0*
CCOC(=O)c1cccc(NC(=O)N2CCC3(CC2)Nc2ccccc2-n2cccc23)c1	-5.3	65.7*
O=C(NCc1ccccc1)c1cc2cn(C3CC3)cc2s1	18.0	42.3
O=C(O)c1cccc(Nc2nc(-c3ccccc3)cs2)c1	1.2	15.8
O=C1Nc2cc(C(=O)N3CCN(c4ccc(Cl)cc4)CC3)ccc2N2CCCCC12 (stereo not given)	2.2	26.6
CC(=O)N1CCC2(CC1)Nc1cccnc1NC2=NCc1ccccc1	-5.2	0.6
Cc1[nH]nc(-c2ccc(O)c(O)c2O)c1-c1ccccc1	0.4	91.2*
SMILES	Pf apPOL inh	mHTT CaM bind
CCOc1ccc(/C=C/C(=O)Nc2ccc3c(c2)OCO3)cc1	7.0	-7.0
O=C(Nc1ccccc1N1CCCN(Cc2cccc(F)c2)C1=O)c1cccs1	-1.0	7.1
O=C(O)CC1Nc2ccccc2NC1=O (stereo not given)	1.6	3.9
COc1ccc(N=C(N)C(C#N)=Cc2[nH]c3ccccc3c2O)cc1	2.5	69.0*
Cc1c(Cl)cccc1NC(=O)c1cc(S(=O)(=O)NCc2ccco2)ccc1F	-3.0	1.0
Cc1ccc2nc3c(cc(C(=O)NCc4ccco4)c(=N)n3Cc3ccco3)c(=O)n2c1	-4.7	66.0*
O=C(NCc1cccc(F)c1)C1CCCN(c2nnc3ccccn23)C1 (stereo not given)	-6.3	2.1
COc1ccccc1C(=O)Nc1ccc(N2C(=O)c3ccc(Cl)cc3C2=O)c(C)c1	0.6	-1.0
COc1cc(/C=C/C(=O)Nc2ccc3nc(N4CCN(C)CC4)cc(C)c3c2)cc(OC)c1OC	-3.9	21.0
Cc1[nH]c2ccccc2c1C(c1ccncc1)N1CCC(C)CC1 (stereo not given)	-4.0	21.7
O=C(Nc1ccc(F)cc1)OCCN1CCCC12CCC(c1ccccc1)CC2 (stereo not given)	-3.2	-14.6
CSc1ccccc1NC(=O)c1oc2ccc(C)cc2c1C	-7.9	-14.7
Cc1cc(C)n(-c2nc(C)nc(N)n2)n1	6.8	1.0
COc1cc(OC)c(OC)cc1CN1CCc2nc(N3CCC(C)CC3)ncc2C1	-5.5	9.9
Cn1c(C2CCN(C(=O)Nc3cc(F)cc(F)c3)CC2)cc(=O)n2nccc12	-1.6	-8.8
Cn1nc2c(c1NC(=O)c1ccc(Cl)s1)CCC2	-6.2	-2.7
Cc1ccc(Nc2nc(-c3ccc4c(c3)OCO4)cs2)nc1	-1.5	8.5
N#CCC[C@@H]1CC[C@]2(CCCN(C(=O)c3ccco3)C2)O1	-6.2	98.8*
O=C1C([N+](=O)[O-])=C(O)c2cccc3cccc1c23	70.3*	/
COc1ccccc1NC1=CC(=NS(=O)(=O)c2ccc(F)cc2)c2ccccc2C1=O	1.5	94.0*
O=C(Nc1ccccc1)c1nc[nH]c1C(=O)Nc1ccccc1	-7.8	-6.9
O=C(Cc1ccc(F)cc1)Nc1nnc(C2=COCCO2)o1	-2.8	51.1*
N#Cc1cc(C#N)c(SCC(=O)c2ccccc2)nc1N	-7.4	0.9
CCOc1ccccc1CN1CCc2nc(N3CCN(CC)CC3)ncc2C1	-1.4	25.8
CCCC(=O)NC(c1ccc(Cl)cc1)c1ccc2cccnc2c1O (stereo not given)	6.0	99.0*
SMILES	Pf apPOL inh	mHTT CaM bind
O=C(Cc1ccccc1[N+](=O)[O-])Nc1ccccc1-c1ccccc1	-1.5	-3.0
COc1ccc(CNC(=O)c2cc3ccccn3c2)cc1	0.5	6.8
CC(C)CCNC(=O)CN1C(=O)/C(=C/c2ccccc2F)Sc2ccccc21	-17.6	-15.0
COc1ccc(C2=NN3C(C2)c2cccc(OC)c2OC32CCCCC2)cc1 (stereo not given)	-20.5	50.0
CCc1onc(C)c1C1CCCN1Cc1cn[nH]c1-c1ccccc1 (stereo not given)	-1.5	8.4
Cc1ccc(NC(=O)N2CC3CCCN3c3ccccc32)c(Cl)c1 (stereo not given)	-1.4	76.5*
O=C(Nc1ccc(Cl)cc1)C1CC(=O)N(CCc2c[nH]c3ccc(F)cc23)C1 (stereo not given)	2.6	20.1
O=C(C(c1ccccc1)c1ccccc1)N1CCN(c2ccc(F)cc2)CC1	0.4	63.9*
CCCN1CC=C2C(C#N)=C(N)C(C#N)(C#N)C(c3ccccc3Cl)C2C1 (stereo not given)	-1.5	38.0
Cc1cc(C2CCCN2Cc2cn[nH]c2-c2cccc(Br)c2)on1 (stereo not given)	-4.0	15.2
CCOc1ccc(S(=O)(=O)N=C2C=CC(=O)C(Br)=C2)cc1	-4.6	73.0*
COc1cc2c(cc1OC)C(c1cccc(Cl)c1Cl)CC(=O)N2 (stereo not given)	-4.8	9.0
COCCCNC(=O)C1CCN(c2nc3ccc(-c4cncnc4)nc3s2)CC1	-1.2	3.6
Cc1cccc(CNC(=O)c2ccc3c(c2)nc2n3CCN(C3CCCCC3)C2=O)c1	2.1	-8.9
CCc1noc(C2CCCCN2C(=O)c2ccncc2)n1 (stereo not given)	-7.2	2.1
Cn1cc(C2=CCN(C(=O)NCc3cccc(F)c3)CC2)c2cccnc21	-5.3	50.1*
COc1ccc(N2C(=O)C3CCCN3C2c2ccc(N(C)C)cc2)cc1Cl (stereo not given)	-0.2	67.3*
CCCc1ccc(Oc2c(C)oc3c(C)c(O)ccc3c2=O)cc1	-10.7	1.5
